Data reported in PubChem BioAssay AID504725 (Broad Institute, 2011).
Entries with a potency or affinity are not part of this list.

Molecular target: KSHV LANA C-terminal domain (residues 932-1162) binding to LBS DNA (UniProt O40947)
Assay: KSHV LANA DNA-binding disruption – biochemical, fluorescence polarization, cherry-picked samples, dose response (AID 504725)
Conditions: MBP-C-LANA / FAM-LBS DNA fluorescence polarization, percent change from plate compound-well median; series mostly up to 35 µM; activity change, negative = inhibition: at the top concentration; call rule not given here

Activity change, negative = inhibition, inactive:
CCOC(=O)c1ccccc1Nc1cc(C)nc2nc(C)nn12 -0.772%
Cc1cc(C)n(CCC(=O)N/N=C/c2ccc(O)cc2O)n1 -0.287%
CCCc1cc(C(=O)Nc2ccc(C(=O)c3ccc(C)cc3)cc2)n(C)n1 3.29%
CC(C)Cc1nc(SCC(=O)Nc2nnc(CC(C)C)s2)n[nH]1 1.85%
CCC(C)[C@H](NC(=O)[C@@H]1Cc2ccccc2CN1)C(=O)Nc1ccc2c(c1)OCO2 (stereo partly drawn) 0.254%
Cc1cccc(-c2nsc(SCC(=O)Nc3nccs3)n2)c1 2.95%
COc1ccc(CC(=O)O/N=C(\N)c2ccc(OC)cc2)cc1 -0.538%
COc1cccc(NC(=S)N2CCN(C(c3ccccc3)c3ccccc3)CC2)c1 4.03%
COc1ccc(CNC(=O)C2CCC(CNC(=O)[C@@H]3Cc4ccccc4CN3)CC2)cc1 (stereo partly drawn) 1.95%
O=C(NCC1CCCO1)c1cccc(S(=O)(=O)N(Cc2ccccc2)c2ccccc2)c1 (stereo not drawn) 2.67%
O=C(CSc1nc2ccccc2[nH]1)Nc1cccc(S(=O)(=O)N2CCOCC2)c1 -1.75%
Cc1cccc(Nc2nc(N)c([N+](=O)[O-])c(NCc3ccccc3)n2)c1 2.62%
O=C1c2cccc3c(N4CCCCC4)ccc(c23)C(=O)N1c1cccc(O)c1 -8.1%
Cc1ccc(OCC(=O)NC(=S)Nc2cccc(NC(=O)c3ccc(Cl)cc3Cl)c2)cc1 1.16%
CCN(C(=O)COC(=O)CCCOc1ccc(Cl)cc1C)c1c(N)n(Cc2ccccc2)c(=O)[nH]c1=O -5.38%
COC(=O)c1c(C)oc2ccc(N(C(C)=O)S(=O)(=O)c3ccccc3)cc12 2%
CC(C)CN(C(=O)CSc1nncn1C)C1CCS(=O)(=O)C1 (stereo not drawn) 0.323%
C=CCOC(=O)C1=C[C@H](c2csc3ccccc23)C[C@H](OCc2ccc(CO)cc2)O1 -1.01%
O=C(c1ccc2c(c1)CCN2S(=O)(=O)c1ccccc1)N1CCN(c2ccc(F)cc2)CC1 0.518%
CCN(Cc1ccccc1)C(=O)c1cccc(S(=O)(=O)N2CCN(Cc3ccccc3)CC2)c1 6.38%
Cc1cccc(COc2ccc(/C=N/NC(=O)c3nnn(-c4nonc4N)c3COc3ccc(F)cc3)cc2)c1 8.39%
Cc1ccc(-c2nnc(-c3ccc(NC(=O)c4ccco4)cc3)o2)cc1 -4%
Cc1cc2c(N)cccc2nn1 -4.72%
CSc1ncccc1C(=O)OCCCC(=O)c1ccc(F)cc1 3.3%
COc1ccc(-c2n[nH]c(=S)n2-c2ccc(C)cc2)cc1 2.28%
S=c1[nH]nc([C@@H]2C[C@H]2c2ccccc2)n1-c1ccccc1Cl -1.27%
NC(=S)N/N=C/c1ccc(-c2ccc([N+](=O)[O-])cc2)o1 18%
Cc1ccc(C(=O)c2coc3ccc(O)c(Cl)c23)cc1 -0.17%
COC(=O)c1ccc(OCC(O)CN2CCC(C)CC2)cc1 (stereo not drawn) -1.1%
NC(=S)N/N=C/c1cn(CCC(=O)O)nc1-c1cccc(Br)c1 2.56%
COc1ccccc1CNC(=O)CCS(=O)(=O)c1cccs1 0.006%
COc1ccc(-c2csc(NC(=O)CSc3nc(C)nc4sc(C(=O)O)c(C)c34)n2)cc1 -5.52%
O=c1[nH][nH]cc1C=Nc1ccc(Cl)cc1Cl 0.414%
Cc1ccc(CSc2ncnc3onc(C)c23)cc1 -2.54%
Cc1cc(-c2nnc(SCC(=O)Nc3ccccc3)n2C)no1 0.481%
Nc1nnc(CC(=O)N/N=C/c2cc([N+](=O)[O-])cc(Br)c2O)s1 -3.27%
O=c1cc(-c2ccc(O)c(O)c2)oc2cc(O[C@@H]3O[C@H](CO)[C@@H](O)[C@H](O)[C@H]3O)cc(O)c12 -15.9%
Cc1ccc(N=Nc2c(O)[nH]c3ccc(F)cc23)cc1 30.9%
